Laboratory results: the supplement of paper PMC10849652
Targets with a hit are over-represented here; the source holds about 8,800 in all. About 0.5% of all pairs of compound and target were hits.

Legend:
Assay in all cases: log2 fold change, soluble protein after heating vs DMSO (PISA); higher = thermal stabilisation; K562 lysate, 10 uM; active = over 0.2 and 3.5 SD of the protein, either way, in both replicates (recomputed)
[1] = compound: C1=CC=C(C=C1)[C@H](COC2=CC3=C(C=C2)NC(=O)N3)NC(=O)C4=CC=CN(C4=O)CC5=CC(=C(C=C5)F)F
How it was run: (§1)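 To prepare the extract, K562 pellets were dounce-homogenised in PBS pH 7.4 with 1 mM MgCl2, giving crude material at 1 mg/mL protein. This was treated with 10 μM compound for 30 min, then heated in aliquots for 3 min over 48°C-58°C before pooling and addition of NP-40 to 0.5% at 4°C. Centrifugation at 21,000xg for 90 min left soluble protein in the supernatant, which TMTpro 16plex LC-MS/MS quantified with equalised channel sums. Results are log-two fold changes in thermal stability compared with solvent controls, from duplicates.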

[2] = compound: CC1=C(SC2=C1C(=N[C@H](C3=NN=C(N32)C)CC(=O)N)C4=CC=C(C=C4)Cl)C
How it was run: as §1

[3] = compound: CC1=C2C(=CC=C1)N=C(N(C2=O)C3=CC=CC=C3C)CN4C=NC5=C(N=CN=C54)N
How it was run: as §1

[4] = compound: Cc1sc2c(c1C)C(c1ccc(Cl)cc1)=N[C@@H](CC(=O)OC(C)(C)C)c1nnc(C)n1-2
How it was run: as §1

[5] = compound: c1ccc([C@@H]2C[C@H]2NC2CCNCC2)cc1
How it was run: as §1

UniProt Q07973, sequence (Q07973 whole entry, looked up): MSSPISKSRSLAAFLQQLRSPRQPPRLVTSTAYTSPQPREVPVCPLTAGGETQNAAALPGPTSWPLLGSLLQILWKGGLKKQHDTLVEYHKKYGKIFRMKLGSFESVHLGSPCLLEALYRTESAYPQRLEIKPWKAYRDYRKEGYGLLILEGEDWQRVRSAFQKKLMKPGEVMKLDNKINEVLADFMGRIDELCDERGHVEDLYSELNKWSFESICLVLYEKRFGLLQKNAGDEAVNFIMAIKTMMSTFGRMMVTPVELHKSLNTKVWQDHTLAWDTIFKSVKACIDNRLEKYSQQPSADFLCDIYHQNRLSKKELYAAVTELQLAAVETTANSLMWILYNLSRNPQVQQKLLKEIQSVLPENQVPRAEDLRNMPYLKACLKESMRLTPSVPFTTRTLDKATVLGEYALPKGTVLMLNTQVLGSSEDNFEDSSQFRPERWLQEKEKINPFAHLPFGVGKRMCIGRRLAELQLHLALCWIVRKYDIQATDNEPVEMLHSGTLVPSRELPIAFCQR
UniProt Q7Z460, sequence (Q7Z460 whole entry, looked up): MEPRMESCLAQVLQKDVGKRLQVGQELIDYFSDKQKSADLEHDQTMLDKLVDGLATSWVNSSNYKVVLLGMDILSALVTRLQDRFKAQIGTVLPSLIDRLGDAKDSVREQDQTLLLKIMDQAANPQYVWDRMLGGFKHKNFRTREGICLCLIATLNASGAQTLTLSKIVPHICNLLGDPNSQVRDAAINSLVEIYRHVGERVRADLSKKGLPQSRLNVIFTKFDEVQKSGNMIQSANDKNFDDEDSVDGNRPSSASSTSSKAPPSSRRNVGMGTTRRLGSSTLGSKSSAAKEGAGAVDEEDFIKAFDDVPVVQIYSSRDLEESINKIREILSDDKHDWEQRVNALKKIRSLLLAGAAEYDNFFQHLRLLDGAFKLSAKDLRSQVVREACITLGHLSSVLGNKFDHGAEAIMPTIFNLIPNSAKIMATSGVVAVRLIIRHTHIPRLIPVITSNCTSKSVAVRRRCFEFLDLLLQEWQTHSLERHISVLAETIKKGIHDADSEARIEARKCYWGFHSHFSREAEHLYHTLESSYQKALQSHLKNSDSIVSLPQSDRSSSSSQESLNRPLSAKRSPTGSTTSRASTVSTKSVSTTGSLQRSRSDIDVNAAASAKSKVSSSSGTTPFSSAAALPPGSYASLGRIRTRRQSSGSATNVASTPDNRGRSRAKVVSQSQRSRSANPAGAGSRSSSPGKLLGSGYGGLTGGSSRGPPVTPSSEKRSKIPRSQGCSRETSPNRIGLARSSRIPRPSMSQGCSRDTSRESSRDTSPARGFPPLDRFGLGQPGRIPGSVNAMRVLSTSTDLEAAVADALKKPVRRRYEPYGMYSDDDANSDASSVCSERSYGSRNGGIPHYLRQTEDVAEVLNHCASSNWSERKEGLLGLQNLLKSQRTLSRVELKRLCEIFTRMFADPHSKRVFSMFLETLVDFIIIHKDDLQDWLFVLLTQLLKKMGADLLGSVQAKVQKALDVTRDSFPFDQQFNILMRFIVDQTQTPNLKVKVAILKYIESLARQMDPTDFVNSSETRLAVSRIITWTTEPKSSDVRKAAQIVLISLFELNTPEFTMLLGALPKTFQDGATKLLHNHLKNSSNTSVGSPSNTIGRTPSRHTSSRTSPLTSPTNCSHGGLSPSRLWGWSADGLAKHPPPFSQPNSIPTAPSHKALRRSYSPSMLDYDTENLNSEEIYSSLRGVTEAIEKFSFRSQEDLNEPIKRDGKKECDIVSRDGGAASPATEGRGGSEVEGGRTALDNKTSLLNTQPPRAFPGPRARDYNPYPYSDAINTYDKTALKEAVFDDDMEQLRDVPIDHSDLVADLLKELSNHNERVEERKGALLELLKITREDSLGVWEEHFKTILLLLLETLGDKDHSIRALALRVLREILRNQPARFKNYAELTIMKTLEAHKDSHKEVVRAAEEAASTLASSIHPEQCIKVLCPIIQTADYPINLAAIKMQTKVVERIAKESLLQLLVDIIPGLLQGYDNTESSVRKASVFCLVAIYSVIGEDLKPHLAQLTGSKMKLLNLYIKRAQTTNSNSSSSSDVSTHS
UniProt O60762, sequence (O60762 whole entry, looked up): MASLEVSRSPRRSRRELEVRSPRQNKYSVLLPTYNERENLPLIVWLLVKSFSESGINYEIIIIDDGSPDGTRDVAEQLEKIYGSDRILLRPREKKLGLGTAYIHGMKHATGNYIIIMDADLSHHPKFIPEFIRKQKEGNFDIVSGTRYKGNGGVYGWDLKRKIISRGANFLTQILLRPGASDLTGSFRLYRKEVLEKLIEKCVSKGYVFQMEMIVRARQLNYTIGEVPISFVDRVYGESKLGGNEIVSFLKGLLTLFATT
UniProt P29373, sequence (P29373 whole entry, looked up): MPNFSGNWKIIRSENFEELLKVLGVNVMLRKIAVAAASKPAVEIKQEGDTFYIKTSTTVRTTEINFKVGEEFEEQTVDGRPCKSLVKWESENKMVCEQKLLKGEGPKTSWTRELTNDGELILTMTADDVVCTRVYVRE
UniProt O60610, sequence (O60610 whole entry, looked up): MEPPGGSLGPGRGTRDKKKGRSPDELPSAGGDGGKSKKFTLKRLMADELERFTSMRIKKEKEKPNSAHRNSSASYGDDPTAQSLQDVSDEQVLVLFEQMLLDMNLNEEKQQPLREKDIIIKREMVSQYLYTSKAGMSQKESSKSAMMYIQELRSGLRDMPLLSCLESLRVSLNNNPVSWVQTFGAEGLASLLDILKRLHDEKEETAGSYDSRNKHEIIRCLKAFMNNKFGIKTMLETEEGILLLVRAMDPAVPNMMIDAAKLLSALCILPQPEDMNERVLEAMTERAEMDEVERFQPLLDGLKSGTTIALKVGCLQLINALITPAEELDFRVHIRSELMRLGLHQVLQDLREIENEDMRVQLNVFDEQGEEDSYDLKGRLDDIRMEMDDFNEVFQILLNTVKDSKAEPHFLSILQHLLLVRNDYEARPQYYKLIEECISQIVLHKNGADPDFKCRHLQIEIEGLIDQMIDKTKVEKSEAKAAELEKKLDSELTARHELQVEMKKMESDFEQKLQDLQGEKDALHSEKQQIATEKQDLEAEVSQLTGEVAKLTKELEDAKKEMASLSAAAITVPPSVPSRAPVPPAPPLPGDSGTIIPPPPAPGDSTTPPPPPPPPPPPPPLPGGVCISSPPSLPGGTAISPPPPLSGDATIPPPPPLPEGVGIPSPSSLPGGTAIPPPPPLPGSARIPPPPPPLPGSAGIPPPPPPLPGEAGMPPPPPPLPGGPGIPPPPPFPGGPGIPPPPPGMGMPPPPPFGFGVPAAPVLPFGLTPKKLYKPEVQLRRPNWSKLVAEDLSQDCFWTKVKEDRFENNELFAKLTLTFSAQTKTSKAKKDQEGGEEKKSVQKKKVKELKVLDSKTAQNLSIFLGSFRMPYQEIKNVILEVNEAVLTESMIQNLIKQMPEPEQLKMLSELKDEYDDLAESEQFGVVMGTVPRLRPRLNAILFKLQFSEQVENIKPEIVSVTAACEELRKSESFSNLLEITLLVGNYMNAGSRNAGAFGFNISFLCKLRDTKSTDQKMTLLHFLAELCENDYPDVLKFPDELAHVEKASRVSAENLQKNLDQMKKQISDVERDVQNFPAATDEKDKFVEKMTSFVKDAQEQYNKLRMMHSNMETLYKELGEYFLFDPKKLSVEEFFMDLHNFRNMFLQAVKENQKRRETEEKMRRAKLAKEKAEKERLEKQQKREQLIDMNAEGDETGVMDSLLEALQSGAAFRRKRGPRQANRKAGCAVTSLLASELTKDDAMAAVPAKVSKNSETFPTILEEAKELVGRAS
UniProt Q9H9E3, sequence (Q9H9E3 whole entry, looked up): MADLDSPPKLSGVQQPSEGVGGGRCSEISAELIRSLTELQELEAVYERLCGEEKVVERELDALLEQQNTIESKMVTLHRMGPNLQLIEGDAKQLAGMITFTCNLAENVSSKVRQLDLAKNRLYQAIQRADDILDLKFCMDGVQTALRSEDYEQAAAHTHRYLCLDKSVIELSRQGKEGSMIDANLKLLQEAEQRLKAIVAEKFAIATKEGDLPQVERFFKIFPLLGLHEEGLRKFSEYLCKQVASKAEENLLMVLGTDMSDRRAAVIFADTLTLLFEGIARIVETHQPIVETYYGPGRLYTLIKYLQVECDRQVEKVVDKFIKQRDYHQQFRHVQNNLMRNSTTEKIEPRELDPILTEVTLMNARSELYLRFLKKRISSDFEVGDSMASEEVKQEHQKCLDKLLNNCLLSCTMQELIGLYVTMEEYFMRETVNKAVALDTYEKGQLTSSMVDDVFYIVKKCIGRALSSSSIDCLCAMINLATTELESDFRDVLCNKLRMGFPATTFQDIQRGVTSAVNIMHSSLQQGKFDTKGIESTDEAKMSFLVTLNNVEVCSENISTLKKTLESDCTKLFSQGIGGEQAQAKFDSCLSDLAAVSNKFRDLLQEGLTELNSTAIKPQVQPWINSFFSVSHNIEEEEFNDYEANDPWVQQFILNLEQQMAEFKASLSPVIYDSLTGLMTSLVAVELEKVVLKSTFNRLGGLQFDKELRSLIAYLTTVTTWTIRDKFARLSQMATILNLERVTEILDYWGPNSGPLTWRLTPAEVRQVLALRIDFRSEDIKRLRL
UniProt Q9H467, sequence (Q9H467 whole entry, looked up): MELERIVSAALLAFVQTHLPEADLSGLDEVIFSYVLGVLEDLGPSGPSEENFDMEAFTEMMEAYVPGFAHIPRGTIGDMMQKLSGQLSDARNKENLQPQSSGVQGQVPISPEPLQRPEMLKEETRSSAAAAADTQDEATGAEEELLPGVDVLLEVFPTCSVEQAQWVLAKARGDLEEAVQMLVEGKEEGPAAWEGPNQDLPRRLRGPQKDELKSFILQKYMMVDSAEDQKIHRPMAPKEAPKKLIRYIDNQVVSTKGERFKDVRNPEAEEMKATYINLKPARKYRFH
UniProt P00374, sequence (P00374 whole entry, looked up): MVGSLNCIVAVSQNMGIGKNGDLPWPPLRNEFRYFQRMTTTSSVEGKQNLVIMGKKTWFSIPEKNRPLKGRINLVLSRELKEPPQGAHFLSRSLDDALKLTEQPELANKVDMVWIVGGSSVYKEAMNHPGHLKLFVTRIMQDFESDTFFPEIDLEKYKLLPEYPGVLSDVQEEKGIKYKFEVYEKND

Target | log2 fold change [1] | log2 fold change [2] | log2 fold change [3] | log2 fold change [4] | log2 fold change [5]
CSNK1D (UniProt P48730) | -0.027 (inactive) | 0.014 (inactive) | -0.127 (inactive) | -0.026 (inactive) | 0.025 (inactive)
CIP2A (UniProt Q8TCG1) | -0.03 (inactive) | -0.002 (inactive) | -0.008 (inactive) | -0.021 (inactive) | 0.018 (inactive)
DNAJC3 (UniProt Q13217) | 0.06 (inactive) | -0.073 (inactive) | -0.003 (inactive) | -0.01 (inactive) | 0.031 (inactive)
COG4 (UniProt Q9H9E3) | 0.005 (inactive) | 0.034 (inactive) | 0.096 (inactive) | -0.036 (inactive) | 0.011 (inactive)
CLPTM1L (UniProt Q96KA5) | -0.075 (inactive) | 0.039 (inactive) | 0.04 (inactive) | -0.02 (inactive) | 0.022 (inactive)
CHORDC1 (UniProt Q9UHD1) | 0.025 (inactive) | 0.006 (inactive) | -0.01 (inactive) | 0.017 (inactive) | 0.037 (inactive)
CLCN3 isoform 2 (UniProt P51790) | 0.033 (inactive) | 0.017 (inactive) | 0.053 (inactive) | -0.015 (inactive) | 0.033 (inactive)
CKM (UniProt P06732) | 0.008 (inactive) | -0.027 (inactive) | -0.109 (inactive) | -0.169 (inactive) | 0 (inactive)
DHFR (UniProt P00374) | -0.024 (inactive) | 0.024 (inactive) | 0.016 (inactive) | 0.031 (inactive) | 0.021 (inactive)
CRABP2 (UniProt P29373) | -0.057 (inactive) | -0.051 (inactive) | 0.055 (inactive) | -0.172 (inactive) | -0.001 (inactive)
CSNK1A1 (UniProt P48729) | -0.027 (inactive) | 0.007 (inactive) | -0.033 (inactive) | 0.025 (inactive) | -0.044 (inactive)
CSPP1 (UniProt Q1MSJ5) | -0.082 (inactive) | 0.001 (inactive) | 0.051 (inactive) | -0.008 (inactive) | -0.028 (inactive)
CUX1 isoform 3 (UniProt P39880) | -0.001 (inactive) | 0.024 (inactive) | 0.031 (inactive) | 0.025 (inactive) | 0.03 (inactive)
CLP1 (UniProt Q92989) | -0.023 (inactive) | -0.002 (inactive) | -0.023 (inactive) | 0.026 (inactive) | -0.1 (inactive)
CLIP1 isoform 1 (UniProt P30622) | 0.04 (inactive) | -0.008 (inactive) | -0.002 (inactive) | -0.028 (inactive) | -0.019 (inactive)
CTPS1 (UniProt P17812) | -0.02 (inactive) | -0.013 (inactive) | -0.029 (inactive) | -0.014 (inactive) | 0.023 (inactive)
CSNK2A1 (UniProt P68400) | -0.004 (inactive) | 0.012 (inactive) | -0.119 (inactive) | 0.034 (inactive) | 0.005 (inactive)
CIAO2A (UniProt Q9H5X1) | -0.049 (inactive) | 0.062 (inactive) | 0.023 (inactive) | -0.032 (inactive) | 0.064 (inactive)
CMPK2 (UniProt Q5EBM0) | 0.008 (inactive) | 0.091 (inactive) | -0.024 (inactive) | 0.039 (inactive) | -0.098 (inactive)
DPH5 isoform 5 (UniProt Q9H2P9) | 0.047 (inactive) | -0.024 (inactive) | 0.021 (inactive) | -0.144 (inactive) | -0.118 (inactive)
CNST (UniProt Q6PJW8) | 0.041 (inactive) | 0.019 (inactive) | -0.018 (inactive) | 0.004 (inactive) | -0.031 (inactive)
CLCN3 (UniProt P51790) | 0.094 (inactive) | 0.014 (inactive) | 0.061 (inactive) | 0.063 (inactive) | 0.017 (inactive)
CNOT4 isoform 6 (UniProt O95628) | -0.042 (inactive) | -0.02 (inactive) | -0.028 (inactive) | 0.051 (inactive) | -0.004 (inactive)
CNP (UniProt P09543) | -0.022 (inactive) | 0.001 (inactive) | 0.036 (inactive) | 0.016 (inactive) | 0.021 (inactive)
CYCS (UniProt P99999) | -0.013 (inactive) | 0.016 (inactive) | 0.002 (inactive) | 0.002 (inactive) | -0.01 (inactive)
CIB1 (UniProt Q99828) | -0.128 (inactive) | -0.272 (active) | -0.039 (inactive) | 0.023 (inactive) | 0.03 (inactive)
DNAAF5 (UniProt Q86Y56) | -0.054 (inactive) | 0.038 (inactive) | -0.005 (inactive) | 0.016 (inactive) | 0.064 (inactive)

Target | log2 fold change [1] | log2 fold change [2] | log2 fold change [3] | log2 fold change [4] | log2 fold change [5]
DEF6 (UniProt Q9H4E7) | -0.061 (inactive) | -0.05 (inactive) | -0.027 (inactive) | 0.036 (inactive) | -0.037 (inactive)
DIAPH1 (UniProt O60610) | -0.005 (inactive) | 0.013 (inactive) | 0.015 (inactive) | 0.007 (inactive) | 0.023 (inactive)
DHCR7 (UniProt Q9UBM7) | -0.107 (inactive) | 0.028 (inactive) | -0.031 (inactive) | -0.045 (inactive) | 0.091 (inactive)
DIAPH3 (UniProt Q9NSV4) | -0.09 (inactive) | 0.017 (inactive) | -0.035 (inactive) | 0.099 (inactive) | 0.195 (inactive)
DBF4 (UniProt Q9UBU7) | 0.073 (inactive) | 0.002 (inactive) | 0.071 (inactive) | 0.113 (inactive) | 0.078 (inactive)
CKAP2 (UniProt Q8WWK9) | 0.052 (inactive) | 0.066 (inactive) | 0.001 (inactive) | -0.003 (inactive) | -0.021 (inactive)
COPZ1 isoform 4 (UniProt P61923) | -0.101 (inactive) | -0.04 (inactive) | 0.06 (inactive) | 0.057 (inactive) | 0.096 (inactive)
CHMP4A isoform 2 (UniProt Q9BY43) | 0.035 (inactive) | -0.009 (inactive) | 0.007 (inactive) | -0.022 (inactive) | -0.152 (inactive)
CKS1B (UniProt P61024) | 0.017 (inactive) | -0.074 (inactive) | -0.058 (inactive) | 0.108 (inactive) | 0.194 (inactive)
DHRS3 (UniProt O75911) | 0.073 (inactive) | 0.064 (inactive) | -0.091 (inactive) | 0.018 (inactive) | -0.004 (inactive)
DFFB (UniProt O76075) | 0.06 (inactive) | -0.057 (inactive) | 0.061 (inactive) | -0.032 (inactive) | 0.081 (inactive)
CUEDC2 (UniProt Q9H467) | 0.074 (inactive) | 0.019 (inactive) | -0.017 (inactive) | 0.013 (inactive) | 0.11 (inactive)
CNOT6L (UniProt Q96LI5) | -0.014 (inactive) | 0.017 (inactive) | -0.013 (inactive) | -0.049 (inactive) | -0.164 (inactive)
CSNK2A2 (UniProt P19784) | -0.02 (inactive) | -0.033 (inactive) | -0.213 (inactive) | 0.038 (inactive) | 0.015 (inactive)
COX20 isoform 2 (UniProt Q5RI15) | 0.01 (inactive) | -0.047 (inactive) | -0.092 (inactive) | 0.001 (inactive) | 0.23 (inactive)
DCUN1D4 isoform 3 (UniProt Q92564) | 0.084 (inactive) | 0.087 (inactive) | 0.055 (inactive) | -0.139 (inactive) | 0.055 (inactive)
DOK1 (UniProt Q99704) | 0.048 (inactive) | -0.024 (inactive) | -0.005 (inactive) | 0.064 (inactive) | -0.036 (inactive)
CSNK1E (UniProt P49674) | -0.004 (inactive) | -0.072 (inactive) | -0.031 (inactive) | 0.031 (inactive) | -0.005 (inactive)
DPM1 (UniProt O60762) | -0.01 (inactive) | 0.048 (inactive) | 0.022 (inactive) | 0.073 (inactive) | 0.093 (inactive)
CNDP2 (UniProt Q96KP4) | 0.017 (inactive) | 0.017 (inactive) | -0.022 (inactive) | -0.006 (inactive) | -0.145 (inactive)
DHRS11 (UniProt Q6UWP2) | -0.004 (inactive) | 0.012 (inactive) | 0.018 (inactive) | 0.013 (inactive) | 0.014 (inactive)
CYP24A1 (UniProt Q07973) | 0.02 (inactive) | 0.142 (inactive) | 0.096 (inactive) | -0.136 (inactive) | -0.262 (inactive)
CMIP (UniProt Q8IY22) | -0.012 (inactive) | -0.006 (inactive) | -0.002 (inactive) | -0.029 (inactive) | 0.032 (inactive)
CLUH (UniProt O75153) | 0.03 (inactive) | 0.008 (inactive) | 0.021 (inactive) | -0.02 (inactive) | -0.058 (inactive)
CMTM3 (UniProt Q96MX0) | 0.058 (inactive) | -0.097 (inactive) | -0.018 (inactive) | 0.015 (inactive) | -0.024 (inactive)
CLASP1 (UniProt Q7Z460) | -0.019 (inactive) | 0.011 (inactive) | 0.022 (inactive) | -0.026 (inactive) | -0.007 (inactive)
